An excerpt weighted towards active compounds, which were near 8.3% of everything screened.
FMDV antiviral: antivirals against foot and mouth disease virus; FMDV antiviral cell-based qHTS; Potency, µM (top dose mostly 57.9 µM), inactives show at the highest dose activity change, negative = inhibition, hits mostly inhibitors; actives 1.2% (n = 410,000); AID 1159524; calls by dose curve; tested in HEK293T cells; also: read-out not given here; potency is read from the fitted curve at half-maximal effect; nearly all actives have a fitted effect of over 45% in size
HCMV inh: inhibitors of human cytomegalovirus; HFF cells, HCMV-luciferase reporter, 72 h; stronger effect = lower value; activity change, negative = inhibition, % at 57.5 µM; actives 4.5% (n = 410,000); AID 1259415; in the data active = activity change below about -60%; inconclusive = no clear call, values can overlap the other calls; inactive = above about -39%
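Compounds were evaluated in HFFs infected with an HCMV luciferase reporter virus (MOI 1 PFU/cell). Luciferase in lysates collected 72 h post infection served as the replication measure.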
FBPA Giardia inh: Giardia lamblia aldolase inhibition | A8B2U2 | purified Giardia FBPA | Potency, µM (titrated, usually from 59.6 µM), for inactives: at the top dose activity, negative = inhibition, usual class: inhibitors | actives 0.71% (n = 290,000); also: potency is read from the fitted curve at half-maximal effect; nearly all actives have a fitted effect of over 55% in size
Target sequence (A8B2U2 whole entry, looked up): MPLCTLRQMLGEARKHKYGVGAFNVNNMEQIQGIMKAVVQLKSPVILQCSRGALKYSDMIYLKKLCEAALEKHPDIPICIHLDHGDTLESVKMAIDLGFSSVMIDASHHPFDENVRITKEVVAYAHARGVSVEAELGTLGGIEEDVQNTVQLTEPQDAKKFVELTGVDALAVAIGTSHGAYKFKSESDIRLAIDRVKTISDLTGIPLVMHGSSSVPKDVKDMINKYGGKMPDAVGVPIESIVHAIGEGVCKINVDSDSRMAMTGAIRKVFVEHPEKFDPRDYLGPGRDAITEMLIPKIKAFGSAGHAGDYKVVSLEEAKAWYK
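Giardia FBPA (40 nM reagent) was preincubated 10 min at RT with compound (up to 57.5 uM final), then substrate plus GAPDH/TPI/NAD/arsenate coupling system with diaphorase/resazurin was added; resorufin fluorescence (525/598 nm) was read after 20 min.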
MARV entry inh: inhibitors of Marburg virus binding or cell entry; Marburg virus pseudotyped entry inhibition, cell reporter; Potency, µM (top dose mostly 37.8 µM), for the others: at the top dose activity change, negative = inhibition, usual class: inhibitors; actives 1.8% (n = 300,000); AID 540276; calls by dose curve; tested in HEK293 cells; also: potency is read from the fitted curve at half-maximal effect
Lassa entry inh: inhibitors of Lassa virus binding or cell entry; Lassa virus pseudotype entry inhibition, cell reporter; Potency, µM (top dose mostly 37.9 µM), for the others: at the highest dose activity change, negative = inhibition, most hits filed as inhibitors; actives 1.2% (n = 300,000); AID 540256; calls by dose curve; tested in HEK293 cells; also: potency is read from the fitted curve at half-maximal effect; nearly all actives have a fitted effect of over 50% in size
HCV inhibitor: HCV inhibition | Huh7.5.1 HCVcc-Cre infection, luciferase reporter, 44 h | Potency, µM (top dose mostly 41.8 µM), without a hit: at the top dose activity change, negative = inhibition, most hits filed as inhibitors | actives 3.4% (n = 340,000); also: potency is read from the fitted curve at half-maximal effect
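After 44 h co-culture of compound, cells and HCVcc-Cre (~0.5 moi), substrate is added for 15 min at room temperature and luciferase measured over 15 sec. Cells were seeded at 1,000/well and pre-cultured 4 h.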
* marks the source's active call; other numbers are inactive results; ? = inconclusive; . = no result given; ! = a repeat was not active; [ ] = dose if it differs, or a comment. Unless noted, calls follow the shape of the dose curve; as a rule, active = well fitted curve in the direction sought with a large enough effect; inconclusive = small, poorly fitted or top-dose-only effect, or another doubt; inactive = no such curve, though single readings can be large; an effect the other way counts as inactive or inconclusive. % is scaled to controls: 0 for no effect and ±100 for the full control effect.

SMILES	FMDV antiviral	HCMV inh	FBPA Giardia inh	MARV entry inh	Lassa entry inh	HCV inhibitor
O=C(CCCn1c(=O)[nH]c2ccsc2c1=O)N1CCN(c2ccc(Cl)cc2)CC1	28µM*	?	.	26%[46.1 µM]	15%[46.1 µM]	.
CCOc1ccc(OCC)c2sc(C)nc12	-17%	34	-8%	-3%	-6%	10µM*
CCOC(=O)C1=NNC(C(=O)c2ccccc2)C1c1ccc(Cl)cc1 (stereo not drawn)	-14%	-19	0%	?	-38%[46.1 µM]	?
Cc1ccc(/C=N/NC(=O)C2COc3ccccc3O2)s1 (stereo not drawn)	63%	-76*	.	?	?	2%
Cc1cccc(N2CCN(c3ncnc4c3cnn4-c3ccc(Cl)cc3)CC2C)c1 (stereo not drawn)	32µM*	1	.	.	-1%[46.1 µM]	.
CC(C)(C)C1CCc2onc(C(=O)Nc3sc4c(c3C#N)CCCC4)c2C1 (stereo not drawn)	?	4	.	-11%[46.1 µM]	0%[46.1 µM]	.
O=C(CCCCCn1c(=S)[nH]c2ccc(N3CCOCC3)cc2c1=O)NCc1cccc(Cl)c1	-1%	-71*	5%	?	-26%	?
Cc1nn(-c2cc(N3CCCCC3)ccc2N)c(=O)c2ccccc12	16%	.	7%	4%	-12%[14.3 µM]	13%
COc1ccc(/C=C2\C(=O)c3ccccc3OC2c2ccccc2)cc1 (stereo not drawn)	-17%	1	-3%	.	.	-28%
Nc1ccc(-c2nc3ccccc3s2)cn1	22%	100	9%	?	.	25µM*
Fc1cc(F)cc(NC(=S)Nc2ccccc2N2CCOCC2)c1	-26%	-62*	-1%	?	-9%[46.1 µM]	-22%
CCN(CC)c1ccc(-c2nc3cnccc3n2C)cc1	-18%	11	-13%	?	-25%	11µM*
COCCCn1cc(C(=O)c2cc(Br)ccc2O)cc(C#N)c1=O	-10%	-25	4%	1.6µM*	?	-27%
C=Cn1ccnc1P(=S)(c1ccc(Cl)cc1)c1nccn1C=C	-8%	-76*	-2%	-2%[46.1 µM]	19%[46.1 µM]	1%
COc1cc(C(=O)NC(=S)Nc2ccccc2N2CCCC2)cc(OC)c1OC	-22%	?	8%	.	.	11µM*
COc1ccc(C(=O)Nc2ccc(Nc3ccccc3)cc2)cc1[N+](=O)[O-]	35µM*	-18	-2%	.	.	11µM*
COc1ccccc1OCCSc1nc2ccccc2n1CC(=O)N1CCOCC1	31%	26	.	-8%[46.1 µM]	23%[46.1 µM]	.
COc1ccc(Nc2nc(-c3cccc([N+](=O)[O-])c3)nc3ccccc23)cc1	40µM*	23	1%	15µM*	?	?
O=C(NC1CC(=O)N(c2ccc(F)cc2)C1)C1CC1 (stereo not drawn)	-6%	27	.	.	-2%[46.1 µM]	.
CCN(CC)Cc1cc(C(C)=O)ccc1OCC(C)C	-7%	40	12%	15%	-2%	-22%
COc1cccc(Nc2nccc3[nH]c(-c4cccc(F)c4)cc23)c1	.	-21	.	.	.	.
CC(=O)Nc1nc(-c2ccc3c(c2)CCO3)cs1	15%	-76*	-5%	.	.	4%
CCN(CC(=O)NCc1cccs1)C(=O)CCOc1ccccc1C	-20%	-97*	.	1%	-6%	-7%
Cc1ccccc1Nc1cc(C)c2c(O)cccc2n1	8%	-89*	0%	?	-13%	-5%[8.37 µM]
CCN1C(=O)[C@H]2[C@@H](c3ccc(Cl)cc3)N3C(=O)CN(CC4CC4)C(=O)[C@@]3(C)[C@H]2C1=O	-13%	36	-2%	.	.	-3%
SMILES	FMDV antiviral	HCMV inh	FBPA Giardia inh	MARV entry inh	Lassa entry inh	HCV inhibitor
COC(=O)c1cc2oc3ccccc3c2n1CC(=O)Nc1cccc(SC)c1	28%	?	.	?	.	.
O=S(=O)(Nc1cccc(-c2cn3cccnc3n2)c1)c1ccc(-c2ccccc2)cc1	0%	-77*	11%	-20%	10%	4.5µM*
Cc1ccc(C(=O)N2CCN(c3ncnc4c3cnn4-c3ccccc3)CC2)cc1	.	-77*	.	.	.	.
O=C(Nc1sc2c(c1C(=O)O)CCCCC2)c1ccccc1	-19%	11	?	7.1µM*	?	?
Cc1c(C(O)CN2CCN(Cc3ccc4c(c3)OCO4)CC2)c2ccccc2n1C (stereo not drawn)	-14%	-28	-1%	?	?	18µM*
O=C(CCCCCn1c(=S)[nH]c2cc3c(cc2c1=O)OCO3)NCCc1ccccc1	3%	61	.	.	.	?
CCCC[C@@H](C)[C@@H](OC(=O)C[C@@H](CC(=O)O)C(=O)O)[C@H](C[C@@H](C)C[C@H](O)CCCC[C@@H](O)C[C@H](O)[C@H](C)N)OC(=O)C[C@H](CC(=O)O)C(=O)O	8%[39.8 µM]	.	.	.	.	.
Cc1ccc(NNC(=O)c2ccno2)cc1Cl	-19%	-15	-6%	.	.	11µM*
O=C(Cn1c(=O)nc(-c2ccccc2)c2ccccc21)NCc1ccc(Cl)cc1	-9%	-94*	.	.	?	.
COc1c(C(N)=O)cc(-c2ccc(Cl)cc2)cc1-c1ccc(S(N)(=O)=O)cc1	.	.	.	.	25µM*	.
COC(=O)c1ccc(CNC(=O)c2sccc2-c2ccccc2)cc1	?	-11	.	?	?	?
COc1ccc(-c2sc(NC(=O)c3ccc(C)cc3)nc2-c2ccc([N+](=O)[O-])cc2)cc1	-24%	6	0%	?	2%	0%
Cc1ccc(S(=O)(=O)N(CC(=O)N2CCC(C)CC2)c2ccccc2)cc1	33%	-28	-4%	-20%[46.1 µM]	-19%	19%
O=C(CN1CCC(n2nnc3cc(C(F)(F)F)ccc32)CC1)NCc1cccs1	?	-12	0%	2.2µM*	?	-19%
C=C(C[C@@]1(C(=O)OC)C=C[C@@H](C)[C@H](c2ccccc2Br)N1C(=O)C(F)(F)F)c1ccccc1	.	.	.	-14%[14.2 µM]	.	.
CCn1ncc(C2=NOC(C(=O)Nc3c(C)nn(Cc4ccc(F)cc4)c3C)C2)c1C (stereo not drawn)	-2%	-61*	3%	.	.	?
Cc1ncc2c(c1CNC(=O)/C=C/c1cccs1)CCN(C(=O)c1ccc3c(c1)OCCO3)C2	6%	.	.	.	.	.
CC(C)(C)c1ccc(C(=O)Nc2nc3nc(-c4ccccc4)cc(=O)n3[nH]2)cc1	-6%	18	.	7%[46.1 µM]	-2%[46.1 µM]	.
CCc1ccc(OCC(=O)Nc2cc3oc4ccccc4c3cc2OC)c(Br)c1	-11%	19	.	?	-4%[46.1 µM]	.
CNC(=O)c1c(NC(=O)c2ccco2)sc2c1CCC2	15%	0	.	.	.	11µM*
CN1C(=CC=C2C=C(I)C(=O)C(I)=C2)C(C)(C)c2ccccc21	22µM*	-77*	17%	-3%[46.1 µM]	12%	-24%

Bioassay records: PubChem BioAssay, National Center for Advancing Translational Sciences (NCATS)
